The campaign covered roughly 3,000 compounds. About 1,800 (60%) were called active. The set was probably picked from earlier hits. Only a sample is shown. Values without a mark were called inactive.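 Rule for the calls: active = activation at or above a set limit, or at least 3 SD above the negative control mean; inactive = the rest.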
These compounds were tested against Nuclear receptor subfamily 1 group D member 1 (Homo sapiens) (UniProt P20393) (assay: Rev-erbα–DNA interaction modulation, retest – biochemical, FITC-DNA, fluorescence polarization, single point, confirmation (AID 1259319;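 note: 0% = 35 nM protein with DMSO and 100% = 750 nM protein high control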)). Details: Rev-erb alpha FITC-DNA binding, 90 min, at 25 µM, hits give high values.
Chain of Nuclear receptor subfamily 1 group D member 1 (Homo sapiens) (P20393 whole entry, looked up): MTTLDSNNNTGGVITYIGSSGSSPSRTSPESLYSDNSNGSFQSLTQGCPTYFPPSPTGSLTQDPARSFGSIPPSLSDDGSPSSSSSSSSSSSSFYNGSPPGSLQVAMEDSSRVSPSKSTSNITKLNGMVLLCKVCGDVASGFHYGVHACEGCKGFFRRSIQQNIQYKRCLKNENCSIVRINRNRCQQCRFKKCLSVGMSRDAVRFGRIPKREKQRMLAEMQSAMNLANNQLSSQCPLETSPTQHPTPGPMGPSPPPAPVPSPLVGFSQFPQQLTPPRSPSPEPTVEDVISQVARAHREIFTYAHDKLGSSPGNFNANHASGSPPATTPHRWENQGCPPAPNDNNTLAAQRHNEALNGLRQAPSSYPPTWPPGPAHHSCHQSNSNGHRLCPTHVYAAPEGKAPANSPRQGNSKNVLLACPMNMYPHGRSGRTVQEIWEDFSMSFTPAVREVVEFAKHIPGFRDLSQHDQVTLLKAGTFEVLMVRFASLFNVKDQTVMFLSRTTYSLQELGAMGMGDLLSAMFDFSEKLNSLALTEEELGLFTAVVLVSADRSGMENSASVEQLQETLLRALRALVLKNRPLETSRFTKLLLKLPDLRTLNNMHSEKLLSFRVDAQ

| SMILES | activation |
| --- | --- |
| CCOC(=O)c1c(NC(=O)CN2C(=O)NC3(CCC(C)CC3)C2=O)sc(C)c1CC (stereo unspecified) | 11% |
| CCOc1nc(-c2ccc(OC)cc2)ccc1-c1noc(-c2cc(OC)c(OC)c(OC)c2)n1 | 22.3% (active) |
| Fc1ccc(CNc2nc3ccccc3n3nnnc23)cc1 | 27% (active) |
| Cc1ccc(S(=O)(=O)c2nnn3c2nc(N2CCN(c4ccccn4)CC2)c2ccccc23)cc1 | 65.4% (active) |
| Cc1nc2nc(SCC(=O)c3ccccc3)[nH]c2cc1Br | 45% (active) |
| COc1ccc(C2=NN(C(=O)CSc3nc(=O)n4ccc(C)cc4n3)C(c3ccc(C)cc3)C2)cc1 (stereo unspecified) | 4.15% |
| C=CCNC(=O)CC12CC3CC(C1)CC(CC(=O)NCC=C)(C3)C2 | -0.299% |
| COC(=O)c1c(NC(C)=O)sc(C(=O)Nc2ccccc2OC)c1C | 9.45% |
| O=C(COC(=O)c1cccc(Br)c1)Nc1cccc2c1C(=O)c1ccccc1C2=O | 18.5% (active) |
| Fc1c(F)c(C(F)(F)F)c(F)c(F)c1N1CCN(c2ccc3nnc(C(F)(F)F)n3n2)CC1 | 40% (active) |
| CCOc1ccc2cc(C#N)c(SCC(=O)OC)nc2c1 | 90.1% (active) |
| Cc1ccc(-n2c(SCC(=O)NCCC3=CCCCC3)nc3n[nH]c(C)c3c2=N)cc1Cl | 14.5% |
| Cc1cccc(Nc2nc3c(S(=O)(=O)c4ccccc4)nnn3c3ccccc23)c1C | 15.8% |
| N#Cc1c(N)nc2c3c(sc(=N)c2c1N)NC(=O)CC3c1ccccc1Cl (stereo unspecified) | 35% (active) |
| COc1ccc(-c2nnc(SCC(=O)c3ccc4c(c3)OCCO4)o2)cc1 | 28.7% (active) |
| Cc1cccc(N(CC(=O)Nc2ccc(-c3nc4ccc(C)cc4s3)cc2)S(C)(=O)=O)c1 | 22.1% (active) |
| CCc1ccccc1NC(=O)c1cc(-c2ccc3c(c2)OCO3)on1 | 10.4% |
| CCOc1cccc(NC(=O)Cn2nc(-c3ccc4c(c3)OCCO4)ccc2=O)c1 | 15.3% |
| COc1ccc(CCNc2nc3ccc(C)cc3n3cnnc23)cc1OC | 2.71% |
| COc1ccc2[nH]c(C(=O)Nc3ccccc3Cl)cc2c1 | 30.5% (active) |
| COc1ccc(C)cc1Nc1nc(C)nc2c1oc1ccccc12 | 28.2% (active) |
| C[n+]1ccc(/C=C/c2c[nH]c3ccccc23)cc1 | 136% (active) |
| COc1cc(Cl)c(C)cc1NC(=O)COC(=O)c1cc(SC)ccc1Cl | 23.3% (active) |

| SMILES | activation |
| --- | --- |
| c1ccc2c(-c3nn4nnnc4c4ccccc34)cccc2c1 | 29.3% (active) |
| C=CCn1c(=NC(=O)c2ccc(S(=O)(=O)N3CCCC3)cc2)sc2cc(NC(C)=O)ccc21 | 34.3% (active) |
| COc1cc(OC)cc(-c2c(C#Cc3ccsc3)c3cc(-c4ccc(SC)cc4)ccc3n2C)c1 | 32.1% (active) |
| CCCCCCSc1ccc(-c2nc3ccc(Cl)cn3c2NCc2ccccc2)cc1 | 12.7% |
| COc1ccc(CC(=O)Nc2ccc(-c3nnc(-c4ccc(C)cc4)o3)cc2)cc1 | -0.593% |
| Cc1cc(C)c(/C=C2\C(=O)Nc3ccccc32)[nH]1 | 32.5% (active) |
| Cc1cc(Br)cn2c(Cc3ccccc3C(F)(F)F)c(-c3ccc(Cl)cc3)nc12 | 7.64% |
| CC1(C)CC2CC(C)(CN2c2ncnc3ccc(Br)cc23)C1 (stereo unspecified) | 14% |
| COC(=O)c1ccc(NC(=O)c2cc(Cl)ccc2OC)cc1 | 32.8% (active) |
| C=C(C)C1CC=C(C)/C(=N\NC(=O)CNc2ccccc2OC)C1 (stereo unspecified) | 6.76% |
| COc1ccc(-n2ncc3c(N4CCc5ccccc54)ncnc32)cc1 | 40.6% (active) |
| S=c1nccc(-c2cc(Cl)sc2Cl)[nH]1 | 36.6% (active) |
| COc1nc(-c2ccc(Cl)cc2)ccc1-c1noc(-c2cccs2)n1 | 46.9% (active) |
| O=C(Nc1nnc(-c2ccccc2F)s1)c1ccccc1F | 25.2% (active) |
| O=C(COC(=O)c1ccccc1SCC(=O)NC1CCCCC1)NC1CCCCC1 | 86.9% (active) |
| N#Cc1c(-c2ccc(F)cc2)cc(C2CC2)nc1SCC(=O)c1cccs1 | 65.1% (active) |
| COc1ccc(S(=O)(=O)N2CCN(c3ncnc4c(-c5ccccc5)nsc34)CC2)cc1 | 8.1% |
| COc1ccc(-c2csc(NC(=O)c3ccc(N4C(=O)CCC4=O)cc3)n2)cc1OC | 16.5% |
| CCn1c(SCC(=O)Nc2cccc(F)c2)nnc1-c1cc2cc(Br)ccc2o1 | 26.2% (active) |
| COc1ccc(S(=O)(=O)N2CCOCC2)cc1C(=O)Nc1nc2ccccc2s1 | 20.7% (active) |
| CC(C)Cn1c(CN(Cc2ccccc2)Cc2ccccc2)nc2c1c(=O)n(C)c(=O)n2C | 48.3% (active) |
| Cc1ccc(C(=O)Nc2nnc(-c3cccs3)s2)cc1C | -3.7% |
| O=S(=O)(c1ccc(Br)cc1)c1nc(-c2ccccc2)oc1NCc1cccnc1 | 5.25% |

| SMILES | activation |
| --- | --- |
| COc1ccc(/C=C2\SC(=S)N(CCCC(=O)NC3CCCC3)C2=O)cc1OC | 31.3% (active) |
| O=C(COc1ncnc2c(Cl)cc(Cl)cc12)N1CCN(S(=O)(=O)c2ccccc2)CC1 | 14.4% |
| CCN1C(=O)/C(=C\N2CCN(c3cccc(Cl)c3)CC2)SC1=S | 204% (active) |
| CCOc1ccc(-c2nnc3ccc(SC)nn23)cc1 | 26% (active) |
| COC(=O)c1sc(NC(=O)c2ccc(OC)cc2OC)nc1C | 24.1% (active) |
| O=C1CCCC2=C1C(c1ccccc1)n1c(s/c(=C/c3cccc(F)c3)c1=O)=N2 (stereo unspecified) | 30% (active) |
| CC(C)OCCCNC(=O)CN1C(=O)/C(=C/c2ccccc2F)Oc2ccccc21 | -0.363% |
| Cc1ccc(S(=O)(=O)c2c[nH]c3ccc(Cl)cc3c2=O)cc1 | 137% (active) |
| COc1ccc(-c2nnc3ccc(SCc4ccccc4)nn23)cc1 | 14.9% (active) |
| CN1/C(=c2/s/c(=C3/C(=O)N(c4ccccc4)NC3=Nc3ccccc3)n(C)c2=O)C(C)(C)c2ccccc21 | 29.8% (active) |
| CS(=O)(=O)c1ccc2nc(NC(=O)c3ccc(N4CCCC4=O)cc3)sc2c1 | 18.3% (active) |
| Cc1cc(C(C)(C)C)n2nc(C)c(-c3ccccc3)c2n1 | 4.3% |
| CCN(CC)c1ccc2cc(C(N)=O)/c(=N\NC(=O)c3ccncc3)oc2c1 | 25.4% (active) |
| Cc1cc(N/C=C\C(=O)c2ccc(Cl)c(Cl)c2)no1 | 4.17% |
| Cc1ccc(-n2nc3cc(C)c(NC(=O)c4cccnc4)cc3n2)cc1 | 0.139% |
| Oc1ccc2ccc3cccc[n+]3c2c1 | 41.7% (active) |
| Cc1cc(=O)oc(C)c1C(=O)N1CCCCC1 | -0.804% |
| CCCc1nc(SCC(=O)Nc2ccc(S(=O)(=O)N(C)C)cc2)c2ccccc2n1 | 18.2% (active) |
| COc1cc2c(cc1NC(=O)CN1CCN(S(=O)(=O)c3ccc(F)cc3)CC1)oc1ccccc12 | 3.46% |
| Cc1nc2cc(NC(=O)CSc3nc4c(C)cccc4cc3C#N)ccc2s1 | 85.3% (active) |
| COCCCNc1nc2c(-c3cccc(C)c3)nnn2c2ccc(Cl)cc12 | 28.8% (active) |
| COC(=O)Cn1c(=NC(=O)c2cc(OC)c(OC)c(OC)c2)sc2cc(OC)ccc21 | 14.3% |
| COC(=O)c1cccc(Cn2ccc3ccc(-c4ccc5ccn(C(=O)c6ccccc6C)c5c4)cc32)c1 | 89.9% (active) |

| SMILES | activation |
| --- | --- |
| Cc1ccc(NS(=O)(=O)c2cc3c(cc2Br)NC(=O)CO3)cc1C | 5.15% |
| CC(C)C(C)NC(=O)COc1nc2ccccc2nc1N(C)C1CCCCC1 (stereo unspecified) | 7.89% |
| CCOC(=O)c1ccc(NC(=O)c2c(NCc3ccccc3)[nH]c(=O)[nH]c2=O)cc1 | 1.79% |
| Cc1cc(NC(=O)CSc2nc(C(C)C)nc3sc4c(c23)CCC(C)C4)no1 (stereo unspecified) | 30.8% (active) |
| CCOC(=O)c1ccc(NC(=S)N2CCN(c3ccccn3)CC2)cc1 | 12.8% |
| COc1ccc(C(=O)Nc2cccc(NC(=O)c3ccc(OC)cc3OC)n2)c(OC)c1 | 4.36% |
| COc1ccc(-c2csc3ncnc(N4CCN(S(=O)(=O)c5ccccc5C#N)CC4)c23)cc1 | 14.6% |
| Cc1cc(C)c2nc(SCC(=O)N(C)C3CCS(=O)(=O)C3)cc(C)c2c1 (stereo unspecified) | 34.9% (active) |
| COc1ccc(Cc2nnc(NC(=O)c3ccc(OC)cc3OC)s2)cc1 | 9.03% |
| COc1cccc(-n2c(SCC(=O)c3c[nH]c4ccccc34)nc3ccccc3c2=O)c1 | 30.8% (active) |
| CN1/C(=C\C=C2\N=C(c3ccc(F)cc3)OC2=O)C(C)(C)c2ccccc21 | 5.84% |
| Cn1c(=O)n(C)c2cc(/C=N/NC(=O)c3cccc(Br)c3)ccc21 | 8.29% |
| CCOc1cccc(C(=O)Nc2nnc(-c3cccs3)s2)c1 | -1.11% |
| COc1cc(OC)cc(-c2nc(=S)n3ccsc3n2)c1 | 2.77% |
| CC(=O)c1cc(C#N)c(SCC(=O)Nc2nccs2)nc1C | 29% (active) |
| CCC(C(=O)NC1CCCC1)N(C(=O)c1snc(C(N)=O)c1N)c1ccc2c(c1)OCCO2 (stereo unspecified) | 20.2% (active) |
| COc1ccccc1N1CCN(CC(=O)Nc2ccnn2C2CCCC2)CC1 | -5.83% |
| Cc1nc(SCC(=O)Nc2cc(C)on2)c2c3c(sc2n1)CCCC3 | 43.7% (active) |
| N#Cc1ccccc1Sc1ccccc1C(=O)OCC(=O)NC1CCCCC1 | 35.9% (active) |
| CCCCNC(=O)CSc1nc2n[nH]c(C)c2c(=N)n1-c1cccc(Cl)c1C | 26.6% (active) |
| CCOc1ccc(NC(=O)CSc2ncnc3c2sc2ccccc23)cc1 | 107% (active) |
| CCc1ccc2c(c1)cc(CN(C(=S)Nc1ccccc1Cl)C1CC1)c1nnnn12 | 2.01% |

From PubChem BioAssay AID1259319 (Sanford-Burnham Center for Chemical Genomics, 2017)
